In experiment [1] the test system is Human papillomavirus type 1a protein E7 (residues 44-93). In words: HPV1a E7 fragment binders on microarrays, primary screen, biochemical, small-molecule microarray, residues 44-93, 635 nm fluorescence (AID 1108).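 Note: E7 fragment applied at 1 µg/mL in TBST for 1 h at 4 C; score combines spot fluorescence with its signal to noise ratio.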 As to conditions: small-molecule microarray binding, fluorescence 635 nm; higher = more signal.
The nature of experiment [2]: modulators of HCV replicon luciferase signal, primary screen, HCV replication inhibitor project, Huh7 cells, luciferase reporter (AID 1109).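 Note: huh7 hepatoma cells harbouring a luciferase neomycin HCV replicon reporter; luciferase luminescence as measure of HCV replicon replication; test concentration not given here.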 Particulars: 48 h, higher = more signal.
In experiment [3] the target is Left-right determination factor 2 (Homo sapiens) (UniProt O00292). The experiment can be described thus: LEFTY2 binders on small-molecule microarrays, primary screen, biochemical, small-molecule microarray, 635 nm fluorescence scan (AID 1110). As to conditions: LEFTY2 binding, higher = more signal.
For experiment [4], the target named is Calmodulin-1 (Homo sapiens) (UniProt P0DP23). In words: CALM1 binders on microarrays, EGTA buffer, profiling panel, biochemical, small-molecule microarray, Cy5-labelled CALM1 (AID 1111).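 Note: labelled calmodulin applied in Tris saline Tween buffer holding calcium plus EGTA and DTT.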 As to conditions: Cy5-CALM1 binding fluorescence, higher = more signal.
Experiment [5] has the same target. In words: calcium-bound CALM1 binders on microarrays, profiling panel, artefact control for SMM control-protein annotation, biochemical, small-molecule microarray, Cy5-labelled CALM1, plus calcium (AID 1112).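 Note: score merges spot fluorescence with signal to noise from triplicate slides.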 Particulars: Cy5-CALM1 binding fluorescence, higher = more signal.
Experiment [6] in a line: small-molecule microarray binders of probe aWnt5a, primary screen, biochemical, biotinylated probe, 635/667 nm fluorescence (AID 1113).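 Note: score merges 667 nm fluorescence intensity with signal-to-noise per printed feature.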 Particulars: higher = more signal.
Experiment [7] in a line: small-molecule microarray binders of probe aShh, primary screen, biochemical, biotinylated probe, 635/667 nm fluorescence (AID 1114).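 Note: probe is biotin-labelled aShh protein from a stem cell growth factor screen; measures binding of labelled protein to compounds printed on the slide; score merges feature fluorescence at 667 nm with signal-to-noise.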 As to conditions: higher = more signal.
A short description of experiment [8]: small-molecule microarray binders of probe aNog, primary screen, biochemical, biotinylated probe, 635/667 nm fluorescence (AID 1115).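 Note: probe is biotinylated aNog protein used at 0.15 µg/mL for 1 h at 4 C; z-score combines 667 nm fluorescence of each spot with its signal to noise.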 As to conditions: higher = more signal.
For experiment [9], the target named is Torsin-1A-interacting protein 1 (Homo sapiens) (UniProt Q5JTV8). In words: LAP1 binders from COS7 cell lysate, primary screen, small-molecule microarray, 635/667 nm fluorescence (AID 1116). Particulars: COS7-hLAP1 lysate binding, 635 nm fluorescence, higher = more signal.
For experiment [10], the target named is Alpha-bungarotoxin (Bungarus multicinctus) (UniProt P60615). The experiment can be described thus: alpha-bungarotoxin binders on microarray, profiling panel, artefact control for SMM control protein annotation, biochemical, small-molecule microarray, Alexa647 label, 635/667 nm fluorescence (AID 1117). Particulars: alpha-BTX-A647 binding fluorescence, higher = more signal.

The target in a further experiment is Albumin (Bos taurus) (UniProt P02769). The experiment can be described thus: bovine serum albumin binders on microarray, profiling panel, artefact control for SMM control protein annotation, biochemical, small-molecule microarray, Alexa647 label, 635/667 nm fluorescence (AID 1118).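 Note: score merges 667 nm emission intensity and signal-to-noise per printed compound spot.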 As to conditions: BSA-A647 binding, fluorescence 635 nm, higher = more signal.
Experiment [11] is described as follows: small-molecule microarray binders of probe aXIP, primary screen, biochemical, NeuroSMM set, 635/667 nm fluorescence (AID 1119).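 Note: probe is the protein aXip251-270 applied at 1 µg/mL to compound-printed slides; binding of probe to printed compounds measured as 667 nm fluorescence plus signal to noise.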 Particulars: higher = more signal, called active from +8 up or from −8 down.
Experiment [12] can be described thus: small-molecule binders of probe aNOTCH3, primary screen, biochemical, small-molecule microarray, 635/667 nm fluorescence (AID 1120).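 Note: probe is a biotin-tagged antibody raised against NOTCH3 rather than NOTCH3 protein; score merges spot fluorescence near 667 nm with spot signal to noise.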 Particulars: higher = more signal.
Experiment [13] can be described thus: small-molecule binders of probe aNOTCH2, primary screen, biochemical, small-molecule microarray, 635/667 nm fluorescence (AID 1121).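 Note: score merges feature fluorescence read at 667 nm with its signal to noise.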 As to conditions: higher = more signal.
The target in experiment [14] is Carbonic anhydrase 2 (Homo sapiens) (UniProt P00918). The experiment can be described thus: CAII small-molecule binders, profiling panel, biochemical, small-molecule microarray, Alexa647-labelled CAII (AID 1122). Particulars: CAII-A647 binding fluorescence, higher = more signal.
Experiment [15] in a line: COS7 lysate on small-molecule microarray, probe aHis, 635 nm (AID 1123).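 Note: z-score combines 667nm fluorescence intensity with signal-to-noise per printed compound spot.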 Particulars: COS7 cell lysate, fluorescence, higher = more signal.
A short description of experiment [16]: compound binding in COS7 lysate, probe aLAP1, primary screen, cell lysate, small-molecule microarray (AID 1124).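 Note: lysate comes from COS7 cells expressing LAP1 and is applied at 0.3 µg/mL; score merges spot fluorescence near 667 nm with signal-to-noise over triplicate slides.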 Particulars: probe aLAP1, fluorescence, higher = more signal.
In a further experiment the test system is Sam68 (KHDRBS1). In words: Sam68 small-molecule binders, primary screen, biochemical, small-molecule microarray, 635 nm fluorescence (AID 1125).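 Note: score merges 667 nm channel intensity with signal to noise over triplicate slides.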 Particulars: small-molecule microarray binding, higher = more signal.
The subject of experiment [17] is Chordin-like protein 2 (CHRDL2). In words: CHRDL2 small-molecule binders, primary screen, biochemical, small-molecule microarray, 635 nm fluorescence (AID 1126).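 Note: printed compound slides probed with Chrdl2 protein at 4 µg/mL for 1 h at 4 C; score merges 667 nm emission intensity with signal to noise over three replicate slides.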 Particulars: small-molecule microarray binding, fluorescence 635 nm; higher = more signal.
The target in experiment [18] is Concanavalin-A (Canavalia ensiformis) (UniProt P02866). In words: ConA small-molecule binders, primary screen, artefact control for SMM control protein annotation, biochemical, small-molecule microarray, Alexa647 label, 635 nm (AID 1127).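 Note: z combines 667 nm emission intensity with signal-to-noise across three replicate slides.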 Particulars: ConA-A647 binding fluorescence, higher = more signal.

Structures are written as SMILES. Calls of active or inactive are those of the source.

Chain of Concanavalin-A (Canavalia ensiformis) (P02866 whole entry, looked up): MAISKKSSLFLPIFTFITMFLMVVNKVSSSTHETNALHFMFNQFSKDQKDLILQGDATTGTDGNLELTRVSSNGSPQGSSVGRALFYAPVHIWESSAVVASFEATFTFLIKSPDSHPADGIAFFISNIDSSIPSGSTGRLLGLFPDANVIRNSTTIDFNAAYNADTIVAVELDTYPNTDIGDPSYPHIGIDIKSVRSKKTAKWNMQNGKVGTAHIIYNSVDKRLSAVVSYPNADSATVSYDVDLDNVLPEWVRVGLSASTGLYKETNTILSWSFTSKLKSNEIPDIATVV
Chain of Left-right determination factor 2 (Homo sapiens) (O00292 whole entry, looked up): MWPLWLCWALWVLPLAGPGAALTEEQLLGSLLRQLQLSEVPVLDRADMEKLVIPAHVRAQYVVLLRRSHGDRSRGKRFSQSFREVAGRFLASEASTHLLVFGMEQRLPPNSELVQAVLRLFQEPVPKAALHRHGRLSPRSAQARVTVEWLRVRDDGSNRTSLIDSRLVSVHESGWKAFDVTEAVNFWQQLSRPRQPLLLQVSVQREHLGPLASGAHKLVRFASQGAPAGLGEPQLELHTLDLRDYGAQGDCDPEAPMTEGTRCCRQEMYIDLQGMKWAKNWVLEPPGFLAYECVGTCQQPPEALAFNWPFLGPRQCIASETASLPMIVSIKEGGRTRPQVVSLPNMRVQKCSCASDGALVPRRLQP
Chain of Torsin-1A-interacting protein 1 (Homo sapiens) (Q5JTV8 whole entry, looked up): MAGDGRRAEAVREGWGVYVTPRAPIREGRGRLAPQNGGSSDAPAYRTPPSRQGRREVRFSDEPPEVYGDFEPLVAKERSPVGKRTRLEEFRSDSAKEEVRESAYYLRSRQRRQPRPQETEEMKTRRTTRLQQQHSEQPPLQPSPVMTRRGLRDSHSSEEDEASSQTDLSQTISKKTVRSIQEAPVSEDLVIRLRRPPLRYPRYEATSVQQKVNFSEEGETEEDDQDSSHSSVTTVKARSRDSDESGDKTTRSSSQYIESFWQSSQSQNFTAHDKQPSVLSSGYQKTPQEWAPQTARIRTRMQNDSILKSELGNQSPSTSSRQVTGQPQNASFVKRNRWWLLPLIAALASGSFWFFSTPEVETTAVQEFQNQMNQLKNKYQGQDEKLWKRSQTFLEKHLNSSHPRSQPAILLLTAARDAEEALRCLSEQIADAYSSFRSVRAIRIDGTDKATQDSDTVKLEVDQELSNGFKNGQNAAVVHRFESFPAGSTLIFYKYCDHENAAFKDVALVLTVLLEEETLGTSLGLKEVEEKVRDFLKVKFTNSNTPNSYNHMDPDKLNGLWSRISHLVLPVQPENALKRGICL
Chain of Albumin (Bos taurus) (P02769 whole entry, looked up): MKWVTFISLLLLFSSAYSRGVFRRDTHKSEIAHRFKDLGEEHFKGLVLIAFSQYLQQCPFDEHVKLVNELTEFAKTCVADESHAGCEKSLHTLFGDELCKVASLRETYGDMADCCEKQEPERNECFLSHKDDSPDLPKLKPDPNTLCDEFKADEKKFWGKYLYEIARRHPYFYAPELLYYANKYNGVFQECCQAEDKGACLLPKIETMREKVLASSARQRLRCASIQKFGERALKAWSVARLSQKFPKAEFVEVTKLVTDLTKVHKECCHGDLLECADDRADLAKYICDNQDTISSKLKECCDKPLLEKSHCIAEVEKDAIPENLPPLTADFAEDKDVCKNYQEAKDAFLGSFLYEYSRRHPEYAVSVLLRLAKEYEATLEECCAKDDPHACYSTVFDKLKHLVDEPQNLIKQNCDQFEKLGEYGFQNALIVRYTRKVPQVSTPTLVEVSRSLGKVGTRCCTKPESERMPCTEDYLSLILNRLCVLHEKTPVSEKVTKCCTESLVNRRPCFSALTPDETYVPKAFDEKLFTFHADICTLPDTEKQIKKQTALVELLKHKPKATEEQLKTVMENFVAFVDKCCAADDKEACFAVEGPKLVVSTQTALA
Chain of Alpha-bungarotoxin (Bungarus multicinctus) (P60615 whole entry, looked up): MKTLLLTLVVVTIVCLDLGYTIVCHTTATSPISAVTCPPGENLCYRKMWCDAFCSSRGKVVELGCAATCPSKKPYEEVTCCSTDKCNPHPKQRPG

As for `O=C1OCC=C[C@H]2OC34C=CCN(CCN5CCOCC5)C(=O)[C@H]3N(CCCCCCO)C(=O)[C@@H]4[C@@H]12` (stereo not given in full), the composite z-score in experiment [1] is -0.139; in experiment [3], -0.207; in experiment [4], -0.238; in experiment [5], -0.695; in [6], -0.176; in experiment [7], -0.0904. Further, the composite z-score in experiment [8] was 0.0395; in experiment [9], 1.37; in experiment [10], 0.0977; with Albumin (Bos taurus) it was 0.509; in [12], 0.0208; in [13] it was -0.104. Further, the composite z-score in experiment [14] was 0.688; in [15] it was 3.1; in [16], 0.55; in the experiment with Sam68 (KHDRBS1) it was 0.274; in experiment [17], 0.158; in experiment [18], 0.0683. For the same molecule, the z-score in [2] was -0.413. Besides, the composite Z-score in experiment [11] is -1.05 (inactive).

Consider `Cc1ccc(F)cc1S(=O)(=O)N[C@@H]1CCN(Cc2ccc(C(F)(F)F)cc2)C1`, for which the composite z-score is -0.237 in experiment [1]; -0.0209 in [3]; -1.3 in experiment [4]; -0.904 in experiment [5]; -0.152 in experiment [6]; 0.0723 in experiment [7]. For the same molecule, the composite z-score in experiment [8] was -0.311; in experiment [9], -0.0249; in experiment [10], -0.536; with Albumin (Bos taurus), -0.973; in experiment [12] it was -0.159; in experiment [13], -0.173. For the same molecule, the composite z-score in [14] is -0.171; in [15], 0.0774; in [16], 0.242; with Sam68 (KHDRBS1) it was 0.144; in [17] it was 0.509; in [18] it was -0.628. The z-score in [2] is -2.01. Also, the composite Z-score in [11] was 0.512 (inactive).

As for `CC(C)(C)OC(=O)CC[C@@]1(C(N)=O)N=C(c2ccc(OCCCO)cc2)O[C@@H]1c1ccccc1N=[N+]=[N-]`, the composite z-score in [1] is 1.2; in experiment [3] it was -0.038; in experiment [4], 1.03; in experiment [5], 0.774; in experiment [6] it was -0.0125; in experiment [7], 0.0796. The composite z-score was -0.504 in experiment [8]; 1.12 in experiment [9]; 1.22 in [10]; 0.501 with Albumin (Bos taurus); 0.191 in [12]; -0.0241 in experiment [13]. For the same molecule, the composite z-score is 0.616 in experiment [14]; 2.08 in experiment [15]; -0.293 in experiment [16]; 1.07 in the experiment with Sam68 (KHDRBS1); -0.409 in experiment [17]; 1.13 in experiment [18]. Also, in experiment [2], the z-score was 3.02. In experiment [11], the composite Z-score is 0.005 (inactive).

With `COC(=O)[C@@]1(Cc2ccccc2)[C@H]2c3cc(C(=O)N(C)C)n(Cc4ccccc4)c3C[C@H]2CN1C(=O)c1ccccc1`, the composite z-score in [1] was 0.104; in experiment [3], -0.586; in [4] it was 0.733; in [5], 0.0453; in [6], 0.3; in [7] it was 1.63. Also, the composite z-score in experiment [8] is 0.837; in experiment [9] it was 0.706; in experiment [10], 0.273; in the experiment with Albumin (Bos taurus) it was 0.75; in experiment [12] it was 0.184; in [13], -0.0895. Further, the composite z-score was 0.749 in experiment [14]; 1.41 in [15]; -0.469 in experiment [16]; -0.0506 with Sam68 (KHDRBS1); -0.539 in [17]; 0.919 in [18]. In experiment [2], the z-score was -1.13. For the same molecule, the composite Z-score in experiment [11] is 0.047 (inactive).

`CC(C)CNC(=O)[C@@]1(C)c2ccccc2C(=O)N(C(C)C)[C@H]1c1ccc(CO)cc1`: the composite z-score in [1] is -1.4; in [3] it was -0.243; in experiment [4], -0.489; in [5] it was -0.577; in experiment [6], -0.191; in experiment [7] it was -0.375. In addition, the composite z-score in experiment [8] is -0.524; in [9], -0.181; in experiment [10], -0.018; in the experiment with Albumin (Bos taurus) it was -1.44; in [12], -0.146; in experiment [13], -0.132. Also, the composite z-score was 0.903 in [14]; -0.445 in [15]; -0.121 in experiment [16]; -1.06 in the experiment with Sam68 (KHDRBS1); -1.02 in [17]; -2 in experiment [18]. In addition, in [2], the z-score was -1.13. Further, in experiment [11], the composite Z-score is -0.0662 (inactive).

The values are drawn from PubChem BioAssay.
